These sequences were tested against PUM1 PUF domain R5-TRA (Homo sapiens, UniProt Q14671 828-1176, C1007T;Q1011A) (assay: yeast three-hybrid, YBZ-1, SC-Leu-His + 0.5 mM 3-AT, 4 days). Settings: tags: N-Gal4 AD-HA kept; label: inside an RPR1-promoter hybrid RNA with tandem MS2 sites; ssRNA.
Chain of PUM1 PUF domain R5-TRA (Q14671 828-1176 C1007T/Q1011A): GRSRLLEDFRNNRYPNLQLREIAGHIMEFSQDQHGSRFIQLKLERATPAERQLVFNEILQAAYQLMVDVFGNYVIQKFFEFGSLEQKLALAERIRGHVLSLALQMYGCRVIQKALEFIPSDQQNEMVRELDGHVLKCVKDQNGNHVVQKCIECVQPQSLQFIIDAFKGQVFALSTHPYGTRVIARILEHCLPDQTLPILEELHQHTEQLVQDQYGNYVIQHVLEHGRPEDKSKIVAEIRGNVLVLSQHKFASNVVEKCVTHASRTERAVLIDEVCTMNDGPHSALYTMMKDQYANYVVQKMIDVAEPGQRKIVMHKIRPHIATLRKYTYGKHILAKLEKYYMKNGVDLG
How it was run: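 Pumilio-1 PUF domain libraries, randomized at the three base-contacting residues of each repeat, were co-expressed with matching RNA elements from a centromeric plasmid in strain YBZ-1, which carries a LexA–MS2 coat fusion and a HIS3 reporter. Transformants grew for four days on SC-Leu (input) or on SC-Leu-His + 0.5 mM 3-AT (selection), and the repeat regions were PCR-amplified and Illumina-sequenced. The interaction score is the log change in variant frequency from input to selection. That logarithm is base 2, with a pseudocount of 1 where a variant was absent.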
For “GGCUAGAACUAGUGGAUCCCCCGGCGCCCGGCGGCUCGAGCCCGGGUAAGUGUGAAUAGUCUGCAUGCCGCCGGGCGCCAUGCCUGCAGGUCGACUCUAGAAAACAUG”, the binding signal was 1.91 log2 enrichment (interaction score). “GGCUAGAACUAGUGGAUCCCCCGGCGCCCGGCGGCUCGAGCCCGGGUAAGUGUUAAUAGUCUGCAUGCCGCCGGGCGCCAUGCCUGCAGGUCGACUCUAGAAAACAUG” was tested, and the binding signal was 2.4 log2 enrichment (interaction score). For “GGCUAGAACUAGUGGAUCCCCCGGCGCCCGGCGGCUCGAGCCCGGGUAAGUGUAAAUAGUCUGCAUGCCGCCGGGCGCCAUGCCUGCAGGUCGACUCUAGAAAACAUG”, the binding signal was 2.82 log2 enrichment (interaction score).

— PMC8384837, “Expanding the binding specificity for RNA recognition by a PUF domain”
